{
  "source": "ChEMBL document CHEMBL1961873",
  "about": "“Compounds: GSK PKIS; Assays: Nanosyn kinase panel” (2012)",
  "data": [
    {"test_system": "Epidermal growth factor receptor (Homo sapiens), P00533 [T790M]", "sequence (P00533 whole entry T790M)": "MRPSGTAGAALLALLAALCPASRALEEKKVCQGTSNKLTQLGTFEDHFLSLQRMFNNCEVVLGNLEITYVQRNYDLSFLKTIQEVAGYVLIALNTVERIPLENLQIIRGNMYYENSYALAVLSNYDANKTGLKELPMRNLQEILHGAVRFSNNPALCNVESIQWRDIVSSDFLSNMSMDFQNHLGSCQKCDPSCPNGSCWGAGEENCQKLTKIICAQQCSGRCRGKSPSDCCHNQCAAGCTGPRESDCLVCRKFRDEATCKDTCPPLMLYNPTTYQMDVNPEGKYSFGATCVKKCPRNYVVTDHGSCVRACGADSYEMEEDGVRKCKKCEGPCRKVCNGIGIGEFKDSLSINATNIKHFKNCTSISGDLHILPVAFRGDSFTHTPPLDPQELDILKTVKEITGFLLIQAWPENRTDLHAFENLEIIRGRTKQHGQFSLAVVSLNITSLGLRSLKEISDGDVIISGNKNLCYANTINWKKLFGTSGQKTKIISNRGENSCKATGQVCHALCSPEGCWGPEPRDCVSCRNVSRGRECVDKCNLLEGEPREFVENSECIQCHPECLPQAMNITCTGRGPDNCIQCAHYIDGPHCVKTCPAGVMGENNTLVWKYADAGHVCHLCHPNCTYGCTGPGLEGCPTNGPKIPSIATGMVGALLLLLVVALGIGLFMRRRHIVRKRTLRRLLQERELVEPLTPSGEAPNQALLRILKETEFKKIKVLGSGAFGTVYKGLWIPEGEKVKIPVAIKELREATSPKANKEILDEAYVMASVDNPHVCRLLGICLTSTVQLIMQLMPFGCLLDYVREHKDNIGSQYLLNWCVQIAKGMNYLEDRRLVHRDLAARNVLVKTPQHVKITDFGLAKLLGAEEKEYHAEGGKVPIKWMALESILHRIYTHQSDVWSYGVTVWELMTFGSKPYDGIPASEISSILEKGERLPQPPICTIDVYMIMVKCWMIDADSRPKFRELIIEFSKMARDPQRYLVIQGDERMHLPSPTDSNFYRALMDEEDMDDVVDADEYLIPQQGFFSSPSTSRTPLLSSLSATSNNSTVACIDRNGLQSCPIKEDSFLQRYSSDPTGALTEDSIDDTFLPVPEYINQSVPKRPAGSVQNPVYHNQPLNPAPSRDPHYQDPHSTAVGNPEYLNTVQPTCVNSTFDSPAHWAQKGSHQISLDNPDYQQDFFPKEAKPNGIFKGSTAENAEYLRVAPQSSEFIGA", "settings": "at 1 µM", "units": {"inhibition": "%"}, "values": [
      {"smiles": "Fc1ccc(-c2cc(-c3c[nH]nc3-c3ccccn3)ccn2)cc1", "inhibition": 5.56},
      {"smiles": "Clc1ccc(-c2nn3ncccc3c2-c2ccnc(Nc3ccccc3)n2)cc1", "inhibition": 14.4},
      {"smiles": "CC1=C(C(=O)Nc2cc(Cl)c3[nH]ncc3c2)C(c2ccc(C(F)(F)F)cc2)CC(=O)N1", "note": "(stereo not drawn)", "inhibition": 4.57},
      {"smiles": "CC(C)(CO)CNC(=O)c1ccc2c(c1)/C(=N/Nc1ccc(S(N)(=O)=O)cc1)C(=O)N2", "inhibition": -0.95},
      {"smiles": "COc1cccc(-c2c[nH]c3c(N/N=C/c4ccncc4)ncnc23)c1", "inhibition": 2.55},
      {"smiles": "Cc1ccc(O)cc1Nc1ccnc2cc(-c3ccccn3)ccc12", "inhibition": 15.3},
      {"smiles": "Cc1cccc2c1NC(=O)/C2=N\\Nc1ccc(S(N)(=O)=O)cc1", "inhibition": 0.35},
      {"smiles": "CN1CCC(n2cnc(-c3ccc(F)cc3)c2-c2ccnc(Nc3ccccc3)n2)CC1", "inhibition": 15.5},
      {"smiles": "COc1ccc2[nH]c3c4[nH]c5ccc(OC)cc5c4c4c(c3c2c1)C(=O)NC4=O", "inhibition": 17.9},
      {"smiles": "CNC(=O)c1cncc(/C=C/c2ccccc2Cl)c1", "inhibition": 5.34},
      {"smiles": "COC(=O)Nc1nc2ccc(Oc3ccc(NC(=O)Nc4cccc(Cl)c4)cc3)cc2[nH]1", "inhibition": -0.68},
      {"smiles": "COc1ccc(-c2cc(-c3c[nH]nc3-c3ccccn3)ccn2)cc1", "inhibition": 4.53},
      {"smiles": "CCn1c(-c2nonc2N)nc2ccccc21", "inhibition": -1.8},
      {"smiles": "COc1ccc(CNC(=O)c2ccc(-c3cc(-c4nnc(C)o4)ccc3C)cc2)cc1", "inhibition": 5.47},
      {"smiles": "Fc1cccc(COc2ccc(Nc3ncnc4sc(-c5ccco5)cc34)cc2Cl)c1", "inhibition": 3.73},
      {"smiles": "CCn1c(-c2nonc2N)nc2c(C#CC(C)(C)O)ncc(OC3CCNCC3)c21", "inhibition": 1.16},
      {"smiles": "CNC(=O)c1cc(-c2ccc(F)cc2)cc(-c2ccc(S(=O)(=O)N3CCCC3)cc2)c1N", "inhibition": 0.62},
      {"smiles": "COc1cc(N2CCN(C(C)C)CC2)ccc1Nc1nc(Nc2ccc(F)cc2C(N)=O)c2cc[nH]c2n1", "inhibition": 79.5},
      {"smiles": "CCn1c(-c2nonc2N)nc2cnc(Oc3cccc(NC(=O)c4ccc(N(C)C)cc4)c3)cc21", "inhibition": 0.52},
      {"smiles": "COc1ccc2c(-c3ccnc(Nc4cccc(OC(F)(F)F)c4)n3)cnn2n1", "inhibition": 3.37},
      {"smiles": "NS(=O)(=O)c1ccc(N/N=C2\\C(=O)Nc3ccc4ncccc4c32)cc1", "inhibition": -0.36},
      {"smiles": "O=C(Nc1n[nH]c2cc(-c3ccc(F)cc3)ccc12)C1CC1", "inhibition": 1.6},
      {"smiles": "c1cc(-c2cnn3nc(N4CCOCC4)ccc23)nc(NC2CC2)n1", "inhibition": 0.49},
      {"smiles": "CCc1nn2ncccc2c1-c1ccnc(NC2CC2)n1", "inhibition": 1.56},
      {"smiles": "CN1CCC(n2cnc(-c3ccc(F)cc3)c2-c2ccnc(N)n2)CC1", "inhibition": 1.75},
      {"smiles": "COc1ccc(-c2cc3c(N)ncnc3o2)cc1", "inhibition": -2.06},
      {"smiles": "COc1ccc(-c2oc3ncnc(N)c3c2-c2ccc(NC(=O)Nc3cc(C(F)(F)F)ccc3F)cc2)cc1", "inhibition": 3.03},
      {"smiles": "COc1cc(Nc2nccc(Nc3ccc4c(C)n[nH]c4c3)n2)cc(OC)c1OC", "inhibition": 5.15},
      {"smiles": "COC(=O)c1sc(-n2cnc3cc(OC)c(OC)cc32)cc1OCc1ccccc1C(F)(F)F", "inhibition": -0.3},
      {"smiles": "N#Cc1c(NC(=O)c2ccc(F)cc2)sc2c1CCCC2", "inhibition": -0.08},
      {"smiles": "NS(=O)(=O)c1ccc(Nc2ncc(-c3ccccc3)o2)cc1", "inhibition": 0.87},
      {"smiles": "CCn1cc(-c2ccnc3[nH]ccc23)c(-c2cccc(NC(=O)Nc3ccc(OCc4ccccc4)cc3)c2)n1", "inhibition": -1.25},
      {"smiles": "c1ccc(-c2nc3n(c2-c2ccc4c(c2)OCO4)CCC3)nc1", "inhibition": 0.6}
    ]}
  ]
}
